# Test results reported in ChEMBL document CHEMBL3988442, “University of Dundee, Small-Polar-MMV Screening Library” (2021).
# “And” between values parts separate entries of the source, which are not always exact repeats. Equal values may be shown once. About 1,200 (3.2%) of roughly 38,000 compounds showed an effect of 50% or more. The median lay at about -58%. Only a selection was taken, and strong results are over-represented in it overall.
# Tested on: Plasmodium falciparum
# Assay: Calibr Malaria Delayed Death Assay SOP
# Format: functional, organism-based
# Design: scale not given: in the data most compounds retested in dose-response had high values
# Details: concentration 4.99e-06 (unit not given; other assays of the set use mol/L)
SMILES,Percent Effect [%],Percent Effect (4.99 µM)
Cn1c(=O)oc2cc(S(=O)(=O)N3CCC(c4ccccc4)C3)c(Cl)cc21 (stereo not drawn),-8.531,–
CC(C)(CNC(=O)C(C)(C)c1ccccc1F)C(N)=O,-90.26,–
CC1=Nc2c(c(=O)[nH]n2C2CCCC2)C(c2cccnc2)S1 (stereo not drawn),–,-22.61% and -27.75%
O=C1CC(c2cccs2)c2sc(C(=O)O)c(-c3ccccc3)c2N1 (stereo not drawn),-70.62,–
CS(=O)(=O)NCc1nnc2n1CCN(Cc1nccs1)C2,-79.56,–
Cc1cccc(CSc2nnc(C)n2CC(N)=O)c1,-106.3,–
CNC(=O)[C@H]1C[C@@H]2CN(C(=O)c3cccnc3)C[C@@H]2N1S(C)(=O)=O.O=C(O)C(F)(F)F,-51.87,–
CN1CCN(Cc2ccccc2Oc2nccc3occc23)CC1,77.3,–
NC(=O)[C@H]1CCCN(c2nccc(-c3c[nH]nc3-c3cccnc3)n2)C1,-58.34,–
CCc1cnc2c(c1NCc1ccc(OC)cc1)c(=O)n(C)c(=O)n2C,-5.547,–
Cc1cnn(CC(C)NCc2nc(-c3cccs3)no2)c1 (stereo not drawn),-78.64,–
Cc1cccc(OC2CCN(Cc3ncc[nH]3)CC2)c1,7.466,–
CCc1n[nH]c(C2CN(C(=O)COCC(F)(F)F)CCO2)n1 (stereo not drawn),-109.1,–
CCn1ncnc1CN1CCc2[nH]cnc2C1Cc1ccccc1 (stereo not drawn),-69.64,–
COc1ccc2c(c1)C(NCCc1ncc(C)s1)CCCO2 (stereo not drawn),-37.71,–
CCCS(=O)(=O)N1CCOC2(CCCN(c3ccccn3)C2)C1.O=C(O)C(F)(F)F (stereo not drawn),-72.32,–
COCCNCC1(O)CCCN(Cc2ccc(F)c(F)c2)C1=O (stereo not drawn),23.01,–
O=C(O)C1(Cc2ccccc2F)CCCN(c2ncnc3[nH]ccc23)C1 (stereo not drawn),-54.27,–
C[C@@H](O)CNc1c(NCc2ccco2)c(=O)c1=O,-66.82,–
Fc1cccc(-n2cc(CN3CCCCC3CCn3ccnc3)cn2)c1 (stereo not drawn),67.59,–
CCn1nnc2c1C(COCCN(C)C)CN(Cc1ccc(C)s1)C2.O=C(O)C(F)(F)F.O=C(O)C(F)(F)F (stereo not drawn),60.03,–
c1ccc(-c2nc3c(c(NCCn4ccnn4)n2)CCNCC3)nc1,6.036,–
COC(=O)c1ccc(C(=O)N2CCC(c3nnc(C)s3)CC2)cc1,-39.58,–
CN(Cc1noc(C2CC2)n1)CC1CCN(CCO)CC1,-111.1,–
Cc1cc(CN2CCC(C3CCN(CCc4ccccc4)CC3)C2)[nH]n1 (stereo not drawn),93.56,–
Nc1nc2c(c(NC(=O)Nc3ccc(Cl)c(Cl)c3)n1)CCCC2,-65.1,–

SMILES,Percent Effect [%],Percent Effect (4.99 µM)
Cc1cccc(NC(=O)c2cccc(OCc3nnnn3C)c2)n1,80.42,–
Cc1cc(N2CCC(NC(C)Cc3ccsc3)CC2)nc(C)n1 (stereo not drawn),85.1,–
Cc1cnn(CC2CN(Cc3nc(C4CC4)no3)CCO2)c1 (stereo not drawn),-0.1422,–
CN(C)CCN1CCN(C)c2nc(-c3ccccc3)ncc2C1=O,-20.71,–
Nc1nc2c(c(NC(=O)Nc3cccc(Cl)c3)n1)CCCC2,-1.173,–
Cl.Cn1nc(C2CCCN(Cc3ccccc3)C2)c2nccnc21 (stereo not drawn),-32.54,–
CC(C)CC(NC(=O)c1ccn(C)c(=O)c1)c1ccccc1 (stereo not drawn),-106.6,–
Cc1nc(C)c(C)c(N2CCC3(CCN(C)C3)C2)n1 (stereo not drawn),18.67,–
CC(C)N1[C@H](Cn2cccn2)C[C@@H]2CN(Cc3ccoc3)CC[C@@H]21.O=C(O)C(F)(F)F.O=C(O)C(F)(F)F.O=C(O)C(F)(F)F,39.12,–
CCc1cccc(N2CCC(NC(=O)c3ccco3)CC2)c1,59.23,–
Cn1ccnc1-c1cn(CCCc2nnc(N)s2)nn1,-41.76,–
COC(=O)NCC(=O)NCC(C)(C)c1cccc(Br)c1,84.11,–
CCC(=O)NCC(=O)N(C)C(c1ccc(Cl)cc1)c1cccnc1 (stereo not drawn),-30.63,–
COc1ccccc1C1(CNc2nnc(C)c(C)c2C#N)CCOCC1,0.02654,–
COc1ccc(CC(=O)Nc2ccc3ncn(C)c(=O)c3c2)cc1,-105.2,–
COc1ccc(S(=O)(=O)N2CCC(Cn3ccnc3)CC2)cc1,-82.14,–
CCCn1ncc2c(C(=O)NC(C)Cn3cccn3)cc(C3CC3)nc21 (stereo not drawn),-124.5,–
O=C(Cc1cccnc1)NCCSc1ccccc1F,-31.8,–
O=C(CCNCc1cccc2c1OCCCO2)NC1CCCC1,12.04,–
O=C(O)C(F)(F)F.c1ccc(CN2CCC3(CC2)CC(Nc2nccs2)CO3)nc1 (stereo not drawn),73.68,–
COc1ccc(OC)c(Sc2ncccc2C(=O)N(C)CCC#N)c1,-164.4,–
Cc1cccc2c(CCNC(=O)NCC[S+](C)[O-])c[nH]c12 (stereo not drawn),-101.3,–
CCOc1ccc(-c2c(C#N)c(N)nc3c2COCC3)cn1,-92.51,–
COCCN1CC[C@H](OC)[C@@H]1Cc1ccccc1.O=C(O)C(F)(F)F,62.78,–
CC(=O)N(Cc1noc(C)n1)C1CCN(CC2CCCC2)C1 (stereo not drawn),-72.7,–
CCc1ncc2c(n1)CN(c1nccc(C3CCCC3)n1)C2,-48.7,–

SMILES,Percent Effect [%],Percent Effect (4.99 µM)
CN(Cc1cc(Cl)cc2cccnc12)CC1CCN(CCO)CC1,88.36,–
Cn1cc(C2(C)CN(Cc3ccc(Cl)c(F)c3)CCO2)cn1 (stereo not drawn),-40.79,–
CCc1nc(CCNC(=O)Nc2cccc(C(=O)NC)c2C)cs1,-100.3,–
COCCCn1c(CN2CCCCO2)cnc1S(=O)(=O)C1CCCC1,-131.1,–
COc1ccc(S(=O)(=O)NCC(c2cccn2C)N(C)C)cc1F (stereo not drawn),-0.0752,–
CC(C)(C)c1ccc(C(=O)C2CCCN(C(=O)CNS(C)(=O)=O)C2)cc1 (stereo not drawn),-75.07,–
CCN1CCC2(CC1)CC(NC(=O)N(C)C)c1cc(C)ccc12.O=C(O)C(F)(F)F (stereo not drawn),-8.453,–
CN(Cc1ncc(C(C)(C)C)o1)CC1CCCN1c1cccnn1 (stereo not drawn),79.78,–
CC(C)n1ccnc1C1CCN(Cc2ccc(Cl)c(F)c2)CC1,33.02,–
O=c1[nH][nH]cc1-c1ccnc(NCCc2ccc(F)cc2)n1,-53.75,–
O=C(O)C(F)(F)F.O=C(O)C(F)(F)F.c1cncc(OC[C@@H]2CCC[C@@]23CN(Cc2nccs2)CCO3)c1,-94.41,–
CCN(C)Cc1cccc(CNC(=O)NCCc2ccccn2)c1,-13.41,–
COc1ccc(NC(=O)c2cnc(N3CCN(C)CC3)nc2C)cc1,-110.8,–
O=C(c1cn(-c2ccccc2Cl)nn1)N1CCN(CCO)CC1,-52.43,–
COc1ccc(CN2CCCC2)cc1Oc1cccc(C#N)n1,41.79,–
CC(Nc1cccc(F)c1C#N)c1cccc(S(N)(=O)=O)c1 (stereo not drawn),-56.47,–
O=C(c1ccoc1)N1CCC(Nc2cccnn2)CC1,-103.3,–
Cc1ccc(C(=O)Nc2nnc(CC(C)C)s2)c(-n2cnnn2)c1C,-82.26,–
Cc1nc(CNC(=O)NC(C)c2ccc3c(c2)OCCO3)cs1 (stereo not drawn),-69.15,–
COc1cc(-c2n[nH]c(CCN)n2)cc(OC)c1OC,-46.27,–
OC1(CNc2ccc(F)cc2)CCNCC1,9.673,–
NCC1CCN(c2nc(C3CCCC3)nc3c2CCNCC3)C1 (stereo not drawn),93.21,–
O[C@H]1CC[C@@H](Cc2cc(-c3ccccn3)on2)O[C@@H]1CNCC1CC1,-74.71,–
CN1CC2(CCN(CC3CC3)CC2)COc2ccccc2S1(=O)=O.O=C(O)C(F)(F)F,52.41,–
Cc1ncc(CN2CCCC(c3cc(C(N)=O)[nH]n3)C2)s1 (stereo not drawn),-114.1,–
O=C(NC1CCNCC1)C1(N2CCCCC2)Cc2ccccc2C1,62.66,–

SMILES,Percent Effect [%],Percent Effect (4.99 µM)
CCN1CC2(CCN(C(=O)N(C)C)CC2)COc2ccccc2S1(=O)=O,-20.19,–
Cc1nc(-c2cccc(N3CCC(N4CCCC4)CC3)c2)cs1,70.2,–
COc1ccccc1OCCNC1CCCN(Cc2noc(C)n2)C1 (stereo not drawn),19.3,–
Cc1ccc(C(=O)N(C)Cc2csc(C)n2)c(=O)[nH]1,-148.4,–
O=C(NCCc1c[nH]c2ccc(F)cc12)C1(n2cnnn2)CCCCC1,0.821,–
CCn1cc(-c2cc(C(F)(F)F)nc(NC3CCCC3)n2)c(C)n1,-77.03,–
CCN(CC)S(=O)(=O)NC1CCN(c2ccc(OC)cc2)CC1,-62,–
COCCC1CCCCN1C(=O)c1coc(COc2ccccc2F)n1 (stereo not drawn),–,-24.51% and -14.95%
CC(CNC(=O)NCc1ccoc1)N1CCc2sccc2C1 (stereo not drawn),-8.458,–
CCc1noc(CN2CCCC(Cn3nc(C)nc3C)C2)n1 (stereo not drawn),-109.5,–
N#CCCN(C(=O)CN1CCCC1C1CCCCC1)c1ccccc1 (stereo not drawn),50.3,–
O=C(COc1ccc(Cl)cc1)N1CCOCC1c1ncon1 (stereo not drawn),-73.82,–
Cc1nc2c(c(N3CCC(CCn4cccn4)CC3)n1)CCNCC2,39.53,–
Cc1noc(C)c1C(=O)N1CCC2(CC(N(C)c3ccncn3)C2)C1 (stereo not drawn),-76.24,–
NC(CC1CCCC1)c1ccc(Oc2ccccc2)cc1 (stereo not drawn),80.17,–
CN1CCN(C(=O)c2occc2CN2C(=O)Cc3ccccc32)CC1,53.65,–
CN1CCCC2(CCN(S(=O)(=O)c3ccc(-c4cnco4)s3)C2)C1=O (stereo not drawn),-20.09,–
Cc1nsc(N2CCCN(c3nc(C4CC4)ns3)CC2)n1,-111.5,–
CCOc1ccc2nc(CN3CCOC(CN)C3)ccc2c1 (stereo not drawn),-11.41,–
Cc1nc(CN2CCc3cnc(C(C)C)nc3C2)oc1C,-83.71,–
O=C(CNc1ccccc1Cl)Nc1cc(-n2cnnn2)ccc1F,-95.2,–
CCN1CCCC(O)(CNCc2ccccc2F)C1 (stereo not drawn),38.87,–
Cc1cccc(OCC(O)CNCc2c(C)nn(C)c2N(C)C)c1 (stereo not drawn),22.52,–
c1cc(CN2CCCC2)ccc1CNc1cncc2nnnn12,-34.44,–
Cc1ccc(-c2nc(CN3CCn4c(nnc4C4CC4)C3)co2)c(C)c1,-40.53,–
